# High-throughput results deposited in PubChem BioAssay by Broad Institute.
# This excerpt belongs to a sample that is enriched for hits.
# Tg IFNy HTS = T. gondii growth inhibition with IFN-gamma, primary screen, cell-based | activity change, negative = inhibition, % (test concentration not listed) | Toxoplasma gondii growth in IFN-gamma-treated host cells; stronger effect = lower value | actives 3.8% (n = 69,000); in the data active = activity change below about -70%, passing the limit was not always enough;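 also: host cells are HeLa cells infected with Toxoplasma gondii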
# * marks the source's active call; other numbers are inactive results; i = inactive; ! = not confirmed by another sample.
SMILES,Tg IFNy HTS
CCN1CCC2(CC1)OC(=O)C(C)=C2C(=O)NCCCN(CC)Cc1ccccc1,72
c1ccc(CNc2ncnc3ccccc23)cc1,-15
Cc1nc2ncccn2c1C(=O)NCC1(O)CCNC1 (centres undefined),1
C[C@@H]1CC[C@H]2[C@@H](C)C(O)O[C@@H]3O[C@]4(C)CC[C@@H]1[C@]32OO4 (some centres undefined),-82*
Cc1ccccc1CC(=O)N1CCC(c2nc(C(=O)N3CCOCC3)c(C)o2)CC1,17
CN(C)C(=O)C1CC2CN(C(=O)Nc3ccccc3Cl)CC1O2 (centres undefined),2
CC1(C(=O)NCc2ccc(F)cc2F)CCN(C(=O)c2ccc(F)cc2)CC1,14
CCCc1ncncc1C(=O)N1CCCC2(CC1)CN(C)C(=O)O2 (centres undefined),-32
CCOc1ccccc1-c1nc(Cn2ccn3nc(-c4cccs4)cc3c2=O)c(C)o1,-87*
COc1cccc(S(=O)(=O)Nc2ccc3c(c2)C(=O)N(C)C[C@H](OC)[C@H](C)CN(Cc2ccccc2F)[C@H](C)CO3)c1,-57
OC[C@H]1O[C@@H](n2cnc3c(NC4CCCC4)ncnc32)[C@H](O)[C@@H]1O,-2
Clc1cccc(-c2nnc(-c3nc(NCc4ccco4)c4ccccc4n3)o2)c1,-69
COC(=O)c1c(NCc2ccc(F)cc2F)c2cccc(Cl)c2[nH]c1=O,-76*
Cc1ccc(CN(C(=O)c2cnc(-c3cccnc3)nc2)C2CC2)s1,4
O=C(NCCCc1ccccc1)c1nc(Nc2ccccc2)c2ccccc2n1,-46
CS(=O)(=O)N1CC[C@@H]2OCC[C@]2(C(=O)NCCc2ccccn2)C1,0
CN(Cc1cccnc1)C1CCN(C(=O)c2cccnc2)C(C(=O)O)C1 (centres undefined),-5
Cc1nc2nnc3ccc(C(=O)N(C)Cc4ccccn4)cc3c2n1Cc1ccccc1,-109*
Cc1ncc(-c2ccncc2C)c(C2CCC(CNC(=O)c3oc(C)nc3C)CC2)n1 (centres undefined),-32
Cc1ccccc1-c1nc(Cn2ccn3nc(-c4cccs4)cc3c2=O)c(C)o1,119
Cc1cc2cccc(NC(=O)CC(C)n3ccnc3)c2o1 (centres undefined),-56
FC(F)(F)Oc1ccc(Nc2n[nH]c(=S)s2)cc1,-92*
COc1ccc(-n2ccc(-c3cc(C(=O)N4CCN(C)CC4)c4ccccn34)n2)cc1,-33
O=C1/C(=C/c2ccccc2)C(NC2CCCCC2)c2ccccc21 (centres undefined),-54
CN(C)C(=O)N1CCC(c2nnc3ccc(C(=O)CCN4CCOCC4)cn23)C1 (centres undefined),25
SMILES,Tg IFNy HTS
COc1ccc(-c2nc(CSc3nc4c(c(=O)[nH]3)CN(Cc3ccccc3)CC4)c(C)o2)cc1,-77*
FC(F)(F)c1ccc(-c2nnc(COc3ccccc3Cl)o2)cc1,21
COc1ccc2cc(Br)ccc2c1CC#N,-107*
COC(=O)c1c(NC(=O)Cn2nc(C(F)(F)F)c(Br)c2C)sc2c1CCCC2,6
O=C(OCc1ccc(Cl)cc1Cl)c1ccc2ccccc2n1,45
Cc1c(-c2ccccc2)nnn1-c1cc(Cl)cc(Cl)c1,52
COc1cccc2c(=O)c3ccccc3oc12,39
CCSc1nc(CC(=O)N[C@H]2CCCCNC2=O)cs1,1
COc1ccc2[nH]c(=O)c(CN(C(=O)c3ccco3)C(C)C)cc2c1,27
Cc1cc(CN(C)CC(=O)NCCc2cccc(Cl)c2)n[nH]1,0
COCC1CCC2(CCN(C(=O)COc3ccc(F)cc3)CC2)N1C (centres undefined),-2
C[C@H](CO)N1C[C@H](C)[C@@H](CN(C)Cc2ccccc2)Oc2c(NC(=O)Cc3cn(C)c4ccccc34)cccc2C1=O,-93*
CCNC(=O)[C@H]1CC[C@@](C)(C(=O)NCCN2CCCCC2)C1(C)C,5
O=C1CO[C@H]2CN(S(=O)(=O)c3ccc(F)cc3)C[C@@H]2N1,-3
Cc1ccc(Cc2c(C)[nH]n(-c3nc4ccccc4[nH]3)c2=O)cc1,-98*
COc1ccc(S(=O)(=O)N(C)C[C@@H]2Oc3ccc(NC(=O)Nc4ccc(C(F)(F)F)cc4)cc3C(=O)N([C@H](C)CO)C[C@H]2C)cc1,-75*
COc1ccc(NC(=O)N2CCC3(CC2)Nc2cccnc2NC3=NC2CCCC2)c(C)c1,12
CC(C)Oc1ccc(C(=O)NCCc2csc(-c3ccc(Cl)cc3)n2)cc1,7
O=C(NCCCN1CCCCC1)c1csc(-c2ccc(N3CCCC3)nc2)n1,16
O=C(NCc1ccco1)C(Sc1ccccc1)c1ccccc1 (centres undefined),-3
COc1ccc2c(c1)NC1(CCN(C(=O)c3ccccc3C(F)(F)F)CC1)c1cccn1-2,30
C=CCc1c(C)nc2ccc(Br)cc2c1Oc1ccccc1,-23
O=C(NCCCN1CCCC1)C1CCN(Cc2cc3ccccc3n2Cc2ccccc2)CC1,-14
CCOC(=O)c1nc(Nc2ccc(F)c(Cl)c2)c2ccccc2n1,-51
CN1CC2(CCCN(C(=O)c3ccc(-c4ccn[nH]4)cc3)C2)OC1=O (centres undefined),16
SMILES,Tg IFNy HTS
CN1[C@H](C(=O)O)C[C@H](C(=O)NCCc2cnc[nH]2)[C@@H]1c1cccc(Cl)c1,0
COc1cccc(-c2nc3c(s2)CN(S(=O)(=O)c2ccc(OC)c(OC)c2)CC3)c1,-20
CN1CC2(CCCN(CCc3ccccn3)CC2)OC1=O (centres undefined),6
Cc1nc(-c2ccccc2)sc1CCNS(=O)(=O)c1ccc2c(c1)CCCC2,-16
COCC1CN(C(=O)c2cc(C)on2)Cc2cn(CC3CC3)nc21 (centres undefined),-7
CN(C)CCN1C(=O)c2cccc3cc(N)cc(c23)C1=O,-77*
NC(=O)c1cccc(C2CCNCC2)n1,20
COc1ccc(-c2noc(-c3ccc(N(C)Cc4cc(C)no4)nc3)n2)cc1,255
Cc1cccc(-c2nc(Cn3nnc(-c4nc(-c5cccc(C(F)(F)F)c5)no4)c3C)c(C)o2)c1,7
C[C@]12CC[C@@H]3c4ccc(O)cc4CC[C@H]3[C@@H]1C[C@@H](O)[C@@H]2O,17
Cc1nc(CN2CCC3(C2)CN(CC(=O)O)C3)cs1,-17
COCCN1C(=O)N(Cc2ccccc2)C2(CCN(Cc3nccs3)CC2)C1=O,12
Cc1ccc(NC(=O)C(=O)NCCc2csc(-c3cccc(F)c3)n2)c(C)c1,-10
CC(/C=C1\SC(=O)N(CCCC(=O)O)C1=O)=C\c1ccccc1,-82*
CN(C)C(=O)CN1[C@@H]2CCN(c3ncccn3)CC[C@@H]2Oc2ccccc2S1(=O)=O,5
Clc1ccc(-c2nnc(-c3nc(NCc4cccnc4)c4ccccc4n3)o2)cc1,-47
c1ccc(NCc2ccc(CNc3ccccn3)cc2)nc1,22
CN1C(=O)c2cc(NC(=O)Cc3cccs3)ccc2OC[C@@H]2O[C@H](CC(=O)NCC3CCCCC3)CC[C@H]21,-11
Cc1ccc(NC(=O)C(=O)NCCc2csc(-c3ccc(F)cc3)n2)cc1,47
O=C(c1cnc2ccccc2c1)N1CCC2(CC(=O)N(c3cccc(F)c3)C2)C1 (centres undefined),-74*
Cc1cccc(-c2nnc(-c3nc(Nc4ccc(C)c(F)c4)c4ccccc4n3)o2)c1,52
Cc1cc(C)n(Cc2nc(-c3ccc(NC(=O)c4ccccc4F)cc3)oc2C)n1,-41
O=C(O)CCc1ccc(NCc2cccc(Oc3ccccc3)c2)cc1,14
O=C(Nc1cc(C(F)(F)F)cc(C(F)(F)F)c1)c1csc(-c2ccc(Cl)cc2)c1,48
Cc1onc(-c2c(Cl)cccc2Cl)c1C(=O)N(C(C)C)C(C)C,38
